# Data taken from PubChem BioAssay (NCI).
# This is part of a sample that, as a whole, favours compounds with a hit. Of some 83,000 tested, about 20% had one in any assay.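 How to read the values: 0–100, growth inhibition (40 = 60% inhibited); 0, no net growth; -100 to 0, cell death (-40 = 40% of starting cells died; -100 = all dead).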 Activity calls are given as the source filed them. How the source made its calls: active means growth percent below 10; inactive means the rest.
# System: MDA-MB-468 breast
# Test: NCI-60 one-dose screen, 48 h (100 = growth as untreated, 0 = no growth, -100 = all killed)
# Conditions: 10 µM unless noted
row,Compound,growth
1,CCOC(=O)C(O)C(O)C(=O)OCC (centres undefined),102% (inactive)
2,COC1=C(OC)C(=O)C(SC/C=C(\C)CCCC(C)CCCC(C)CCCC(C)C)=CC1=O (centres undefined),42.6% (inactive)
3,O=C(Nc1ccc(CO)cc1)c1ccccc1Nc1ccnc(C(F)(F)F)c1,123% (inactive)
4,COc1ccc(NC(=O)Cn2c(=O)sc3c(-c4ccc(Cl)cc4)cc(-c4ccc(Cl)cc4)nc32)cc1,114% (inactive)
5,CSc1ccc(-c2cc(-c3ccc(NC(=O)CCCN4CCCC4)cc3)nc(-c3ccc(NC(=O)CCCN4CCCC4)cc3)c2)cc1,14.4% (inactive)
6,CC1Cc2c(N(C)C)ncnc2N(C)c2ccc(Cl)cc21 (centres undefined),28.7% (inactive)
7,CN(Cc1cnc2nc(N)nc(N)c2n1)c1c(Cl)cc(C(=O)NC(CCC(=O)O)C(=O)O)cc1Cl (centres undefined),15.3% (inactive)
8,CCN(CC)c1ccc2cc(C(Nc3ccc(Br)c(C(F)(F)F)c3)c3nnnn3C(C)(C)C)c(=O)oc2c1 (centres undefined),118% (inactive)
9,COc1ccc(-n2cnc3cc(C(=O)N4CCCCC4)ccc32)cc1,103% (inactive)
10,C/C(=N\NC(=O)C(C)SC(C)C(=O)N/N=C(\C)c1cccnc1)c1cccnc1 (centres undefined),103% (inactive)
11,COc1cc(C)ccc1C(=O)c1ccc(C)cc1OC,-20.3% (active)
12,COC(=O)C1(C)Cc2cc(OC(C)=O)c(OC(C)=O)cc2N1 (centres undefined),-3.93% (active)
13,O=[N+]([O-])c1ccc(Oc2cccc(C(F)(F)F)c2)c([N+](=O)[O-])c1,-8.95% (active)
14,COC(=O)[C@H](C(C)C)n1c(=O)c2cc(OC)c(OC)cc2c2cnc3[nH]ccc3c21,36.5% (inactive)
15,CCc1ccc(C(=Nc2ccc(N(C)C(=O)CN3CCN(C)CC3)cc2)c2c(O)[nH]c3ccc(C(=O)OC)cc23)cc1,-75.6% (active)
16,Cc1cc(NS(=O)(=O)c2ccc(-c3cnc(C4CC4)o3)cc2)ccc1I,3.98% (active)
17,c1ccc(CN=C(NCc2ccccc2)NCc2ccccc2)cc1,-14.8% (active)
18,CCCCN(CCCC)CC(C)(C)C(O)c1ccc(OC)c2ccccc12 (centres undefined),41.8% (inactive)
19,O=C1CN(Cc2ccc(C(=O)NO)cc2)C(=O)[C@@H](Cc2ccccc2)N1,109% (inactive)
20,Cc1noc(C)c1C(=O)OCc1coc2ccccc2c1=O,24.5% (inactive)
21,CC(Sc1nc2sc3c(c2c(=O)n1-c1ccc(Cl)cc1)CCCC3)C(=O)Nc1nc(-c2ccc(Br)cc2)cs1 (centres undefined),105% (inactive)
22,CN1CCN(Cc2ccc(NC(=O)c3cncc(C#Cc4cnc5ccc(OCC6(C)COC6)nn45)c3)cc2C(F)(F)F)CC1,-73.8% (active)
23,CCC(C)(C)c1ccc(Nc2ccc(Nc3ccc(C(C)(C)CC)cc3)cc2)cc1,101% (inactive)
24,Cc1cc(C)cc(S(=O)(=O)n2ccc(-c3ccc4c(c3)CCC(C)(C)O4)n2)c1,54.6% (inactive)
25,CC(=O)c1ccc(Br)c([N+](=O)[O-])c1,112% (inactive)
26,COc1ccc(C(c2cc(OC)c(OC)c(OC)c2)N2CCN(Cc3ccccc3)CC2)cc1 (centres undefined),53% (inactive)
27,N#Cc1ccc(C(F)(F)F)nc1N1CCC(C(=O)Nc2ccc(Cl)cc2)CC1,69.2% (inactive)
28,CN1C(=O)C(C2=NNC(c3ccccc3C(=O)O)C2)C(=O)N(C)C1=O (centres undefined),96.4% (inactive)
29,CCOC(=O)c1cocc1C(=O)O,103% (inactive)
